Rango complex inh: inhibitors of Rango-importin beta complex formation; Rango CFP/YFP FRET sensor + importin beta, 45 min; Potency, µM (titrated, usually from 92.2 µM), for the others: top-dose inhibition of complex formation; actives 0.031% (n = 340,000);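 further: potency means the concentration at half of the fitted maximal effect; 0% = DMSO wells and 100% = buffer wells lacking importin beta; nearly all actives have a fitted effect of over 15% in size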
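FRET biosensor Rango (snurportin 1 IBB between N-terminal EYFP and C-terminal Cerulean), 50 nM in PBS/1 mM DTT/0.02% Tween-20/0.1% BSA, preincubated 5 min RT with compound; 0.125 microM importin beta added, 45 min RT, CFP/YFP FRET ratio read.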
D3 ag: D3 dopamine receptor (human) agonism. P35462. D3R DiscoveRx beta-arrestin cells, luminescence, 90 min. max activation, %. actives 0.58% (n = 410,000). AID 652048; in the data active means max activation above about 30%; further: 0% is about no effect
Target sequence (P35462 whole entry, looked up): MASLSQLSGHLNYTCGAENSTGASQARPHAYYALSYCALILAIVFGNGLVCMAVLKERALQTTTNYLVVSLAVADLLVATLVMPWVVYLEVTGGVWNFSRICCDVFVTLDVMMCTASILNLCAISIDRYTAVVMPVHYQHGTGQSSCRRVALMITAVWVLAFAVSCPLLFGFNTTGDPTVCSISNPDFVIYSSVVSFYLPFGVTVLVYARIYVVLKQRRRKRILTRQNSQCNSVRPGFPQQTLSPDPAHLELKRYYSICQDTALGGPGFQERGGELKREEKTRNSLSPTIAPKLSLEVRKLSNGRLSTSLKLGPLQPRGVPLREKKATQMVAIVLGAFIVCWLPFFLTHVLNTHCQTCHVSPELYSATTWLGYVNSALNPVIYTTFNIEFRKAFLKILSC
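Agonist mode: compounds and dopamine controls were applied to plated cells for 90 min at 37 degrees C after an overnight attachment at 1500 cells/well. Luminescent read-out followed 30 - 60 minutes at room temperature with DiscoveRx detection reagent.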
Rango release inh: inhibitors of RanGTP-induced Rango-importin beta complex dissociation | O95149+P62826 | Biochemical FRET Rango-importin beta, RanGTP-induced dissociation | Potency, µM (doses to about 46.1 µM), for the others: at the highest dose activity change, negative = inhibition | actives 0.071% (n = 340,000) | AID 540253; further: potency means the concentration at half of the fitted maximal effect; % of control where 0% means no effect; nearly all actives have a fitted effect of over 45% in size
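Rango FRET biosensor (snurportin-1 IBB flanked by N-terminal EYFP and C-terminal CFP10) at 0.1 uM, with 0.25 uM importin beta in PBS, 1mM DTT, 0.02% Tween-20, 0.1% BSA. 0.6 uM Ran, 2mM GTP and 0.2 uM RCC1 were then added for 45 min at room temperature. Inhibition read as loss of FRET rise.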
PTAP TSG101 blk: blocks PTAP/TSG101 interaction to inhibit HIV-1 budding; Potency, µM (top dose mostly 115 µM), inactives show at the highest dose activity change, negative = inhibition, hits mostly inhibitors; Q99816; 340,000 tested, under 10 active; Fluorescence polarization, FITC-PTAP peptide / Tsg101 binding; active means well fitted inhibition curve with a large enough effect in the main read-out, with a control signal flat, not every such curve was filed as active; inconclusive means small, poorly fitted or top-dose-only effect, or effect the other way, or a change in a side signal; inactive means no such curve, though single readings can be large or run the other way; further: potency means the concentration at half of the fitted maximal effect; % of control where 0% means no effect
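Steps: Tsg101 binding domain dispensed (10 uM final), compounds pinned in DMSO, FITC-labeled PTAP-motif peptide added (50 nM final); after 20 min binding at room temperature, polarization measured.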
Mm-Cpn inhibitor: blocks the Methanococcus maripaludis chaperonin Mm-Cpn. purified Mm-Cpn ATPase, ADP Transcreener TR-FRET. AID 504842. Potency, µM (doses to about 76.9 µM), for inactives: at the highest dose activity, negative = inhibition, usual class: inhibitors. actives 0.031% (n = 330,000); active means well fitted inhibition curve with a large enough effect; inconclusive means small, poorly fitted or top-dose-only effect; further: potency means the concentration at half of the fitted maximal effect; on the % scale 0 is the no-effect control and ±100 the full control effect; nearly all actives have a fitted effect of over 80% in size
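Compound-treated chaperonin, 25 nM final, turns over 10 uM ATP at 37°C for 30 min following a 10 min preincubation; ADP generated competes with ADP-d2 for Eu-cryptate antibody, lowering FRET.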
D3 antag: blocks the human D3 dopamine receptor | P35462 | D3R cells, DiscoveRx beta-arrestin luminescence, antagonist mode; stronger effect = lower value | max response, negative = inhibition, % | actives 2.5% (n = 360,000); in the data active means max response below about -50%; inconclusive means no clear call, values can overlap the other calls; further: on the % scale 0 is the no-effect control and ±100 the full control effect
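Cells plated overnight at 1500 cells/well, then exposed to library compounds with dopamine controls for 90 minutes at 37 degrees C. DiscoveRx reagent added for 30–60 minutes at room temperature; luminescence read, quantitative HTS format.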
* hit, by the source's call; u = inconclusive; x = not tested or not shown. The list is not random: actives were taken first. Their share in the collection is about 2.9%. Unless noted, the call rests on the fitted dose curve.

SMILES	Rango complex inh	D3 ag	Rango release inh	PTAP TSG101 blk	Mm-Cpn inhibitor	D3 antag
OC(CN1CCC(Cc2ccccc2)CC1)c1ccccc1 (stereo not given)	-4%	-13	11%	-1%	0%	-88*
CC1(C(=O)NC2CCN(Cc3ccccc3)CC2)CCN1Cc1ccc(OC(F)(F)F)cc1 (stereo not given)	x	-13	x	x	x	-65*
Cc1cc(Br)ccc1NC(=O)CN1C(=O)c2cccnc2Sc2ccccc21	x	2	x	x	x	x
COc1ccc([C@H]2C[C@H](O)[C@@H](n3cc(-c4ccc(F)cc4)nn3)CN2C(=O)c2cccs2)cc1	x	71*	x	x	x	5
COC(=O)CSC1=C(C#N)C(=O)NC(c2ccccc2)S1 (stereo not given)	1%	-2	4%	-6%	-1%	-74*
C=CCOC(=O)C1=C[C@H](c2coc3ccccc3c2=O)[C@@H](CCCO)[C@H](OCC)O1	-3%	5	-14%	-3%	x	32
Cc1cccc(NS(=O)(=O)c2cccc(C(=O)NCC(c3ccco3)N3CCCCC3)c2)c1 (stereo not given)	1%	-11	-9%	-2%	1%	-64*
CC(=O)Nc1ccc(-c2ccnc3c2CC(C)(C(=O)Nc2cccc(Oc4ccccc4)c2)O3)cc1 (stereo not given)	x	-19	x	x	x	-66*
CC(CNC(=O)c1cc(-c2ccccc2)n[nH]1)c1ccccc1 (stereo not given)	x	0	x	x	x	x
CC(=O)N1CCC(O)(c2cccc(C(F)(F)F)c2)CC1	-2%	-8	0%	-5%	0%	5
CSCc1cc(N(C)c2ccccc2)nc(-c2ccccn2)n1	9%	-11	u	1%	0%	-75*
O=c1cc(-c2ccc(O)c(O)c2)oc2cc(O[C@@H]3O[C@H](CO)[C@@H](O)[C@H](O)[C@H]3O)cc(O)c12	9%	9	-14%	-1%	-2%	-14
O=C(O)c1ccc(CSc2nc3ccccc3[nH]2)cc1	-1%	3	0%	0%	-1%	4
O=C(NCCc1c[nH]c2ccccc12)c1ccco1	0%	-6	-16%	0%	4%	3
COc1ccc(OCC(=O)N2CCC(Cc3ccccc3)CC2)cc1	0%	32*	4%	2%	-4%	10
CCOC(=O)CCc1ccc(NC(=O)/C=C/c2ccc([N+](=O)[O-])o2)cc1	-6%	-17	10µM*	1%	x	1
Cc1cc2oc(=O)cc(CN3CCCC3)c2cc1Cl	x	-8	x	x	x	u
CCN(CC)C(=O)c1sc2nc(Cc3ccccc3)[nH]c(=O)c2c1C	1%	5	9%	2%	-1%	-18
COc1ccc([C@H]2CC(=O)C=C(c3cc4ccccc4s3)C2)cc1OC	4%	32*	u	-2%	-2%	51
C=C(C)C1CC=C(CN2CCN(Cc3ccccc3)CC2)CC1 (stereo not given)	-2%	-20	-27%	4%	0%	-57*
Cc1cccc(C)c1OCC(O)CN1CCN(c2ccccn2)CC1 (stereo not given)	-1%	59*	1%	-2%	1%	11
CCS(=O)(=O)CCSc1nc2ccccc2o1	-4%	-2	3%	-3%	-3%	-11
O=C(NCCc1cccc(C(F)(F)F)c1)C1CCC(=O)N(C2CC2)C1 (stereo not given)	-2%	-3	3%	-1%	1%	1
COc1ccc(NC(=O)C2CCN(S(=O)(=O)c3cn(C)cn3)CC2)cc1Cl	x	-5	x	x	x	x
CCOc1ccc(OCCOCCN2CCc3ccccc3C2)cc1	4%	-6	-2%	0%	-1%	-58*
SMILES	Rango complex inh	D3 ag	Rango release inh	PTAP TSG101 blk	Mm-Cpn inhibitor	D3 antag
COc1ccccc1N1CCN(C(CNS(=O)(=O)c2cccs2)c2cccnc2)CC1 (stereo not given)	0%	-7	8%	-2%	-3%	-50*
CCOc1ccc(-n2ccnc(SCC(=O)NCc3cccc(OC)c3)c2=O)cc1	0%	-17	-5%	0%	u	-60*
COC(=O)C1=NN(c2cccc3ccccc23)C2C(=O)N(c3ccccc3OC)C(=O)C12 (stereo not given)	u	-15	12µM*	-1%	-3%	-5
CCN(CCCNC(=O)Cn1ncc2c3ccccc3n(C)c2c1=O)c1cccc(C)c1	x	2	x	x	x	x
COc1cccc(C(=O)Nc2nc(-c3nnn(-c4cccc(Cl)c4C)c3C)ns2)c1	x	6	x	x	x	x
C=CCn1c(SCC(=O)NC2CCCCC2)nnc1-c1sc(N)nc1C	-2%	-1	-7%	-3%	1%	-51*
COc1ccc(Cl)cc1NC(=O)CSC1=Nc2ccccc2C2=NC(CCC(=O)NCc3ccco3)C(=O)N12 (stereo not given)	x	5	x	x	x	x
O=C(c1ccc(F)cc1)N1CCN(Cc2ccccc2)CC1	0%	-17	12%	0%	0%	u
COc1ccc(OC)c(NC(=O)c2cc(=O)c3c(C)cc(C)cc3o2)c1	x	7	x	x	x	x
Cc1ccc(SC[C@H](c2ccccc2)N2CCN(CC(C)C)CCC2=O)cc1	1%	-68	0%	x	1%	-89*
O=C(O)c1ccc(Nc2nc3ccccc3nc2NS(=O)(=O)c2cccs2)cc1	1%	5	3%	-4%	-5%	-5
CCOC(=O)N1CCN(CC(O)c2ccc3cc[nH]c3c2)CC1 (stereo not given)	-2%	3	-5%	-6%	0%	5
Cc1c(Cl)cccc1NC(=O)Nc1c[nH]c(=O)[nH]c1=O	x	5	x	x	x	x
O=C(NCc1ccccc1F)C1CCN(c2nn3cc(-c4ccc(F)cc4)nc3s2)CC1	x	4	x	x	x	x
O=C(CCCCCCCCC#CI)Oc1ccccc1	x	-17	x	x	x	x
COc1ccc2c(c1)Sc1ccccc1N2CCN(C)C	0%	-20	15%	-3%	-4%	-81*
Cc1cc(C)n2cc(CSc3nnc(N)s3)nc2n1	2%	1	-13%	-3%	0%	-53*
CC(C)CC(=O)NC(=S)Nc1nc(-c2cccc3ccccc23)cs1	0%	-9	10%	-1%	-10%	-73*
COc1ncccc1C(=O)N1CCC(n2nccc2NC(=O)CC(C)C)CC1	-2%	-11	-3%	x	-1%	-52*
Cc1ccc(-c2noc(C3CCCN(C(=O)c4ccc(C(C)(C)C)cc4)C3)n2)o1 (stereo not given)	-1%	10	-17%	-1%	2%	8
COc1ccc2cc3c(N)c(C(=O)NCc4ccco4)sc3nc2c1	u	-3	u	-7%	u	-55*
